# Assay results as given in PubChem BioAssay AID540353 (National Center for Advancing Translational Sciences (NCATS), 2011).
# The list shows a part of the results. Results filed as inconclusive are left out. Unmarked numbers belong to inactive results. Calls of active or inactive are those of the source. Calls come from the whole dose curve; as a rule, active = well fitted inhibition curve with a large enough effect; inconclusive = small, poorly fitted or top-dose-only effect; inactive = no such curve, though single readings can be large or run the other way.
# Experiment: qHTS for Inhibitos of Bacillus subtilis Sfp phosphopantetheinyl transferase (PPTase): Chemistry Optimization Followup in B. Subtilis HM489
# Conditions: B. subtilis HM489 (acpS-) growth, BacTiter-Glo, 5 h; series mostly up to 114 µM; activity change, negative = inhibition: at the top concentration
# Source text: Phosphopantetheinyl transfer is a process essential to cellular viability and maintenance. Cellular permeable and stable compounds acting as PPTase inhibitors are anticipated to be antimicrobial agents in organisms with complimenting genotypes. […] This experiment evaluated a series of test compounds for antimicrobial activity with B. subtilis HM489 (genotype: acpS- and sfp+), a strain that contains a targeted lesion in the acpS locus and thus requires a functional Sfp gene product for viability. [Mootz HD, 2001] This strain is expected to be sensitized to cell-permeable Sfp inhibitors. NIH Chemical Genomics Center [NCGC] NIH Molecular Libraries Probe Centers Network [MLPCN] MLPCN Grant: MH083266-01 Assay Submitter (PI): Michael Burkart, University of California, San Diego
# Innoculum preparation. Bacillus subtilis HM489 is maintained on lysogeny broth (LB) solidified by the addition of 1.5% w/v agar. Single colonies were used to LB medium (2 mL) and shaken overnight at 30 masculineC. In the morning, this culture (100 uL) was used to seed a fresh LB medium (10 mL) and was shaken at 30 masculineC until the culture OD600 reached 0.5. This culture was diluted 1:100 in fresh LB medium to provide the inoculum below. Bacterial susceptibility. LB medium (2 uL) is dispensed into wells of a sterile white 1536-well plate. Test compounds (23 nL) prepared as serial dilutions in DMSO are added to the plate by pintool transfer. Innoculum (2 uL) is added; the plates are covered with a vented Kalypsys assay lid and incubated at 30 masculineC. After 5 hrs, Bac-Titer Glo (4 uL; Promega Corp, Madison, WI) is added to the plates. They are incubated 10 minutes at room temperature and then the luminescence detected in a ViewLux multimodal plate reader.
SMILES,Potency,"activity change, negative = inhibition [%]"
Cc1cc(C)nc(NC(=S)N2CCN(c3cccc(C(F)(F)F)c3)CC2)c1,33.2 µM (active),–
FC(F)(F)c1cccc(N2CCN(C(=S)Nc3ccncc3)CC2)c1,59.1 µM (active),–
Cc1cc(C)nc(NC(=S)N2CCN(c3ccc(Cl)cc3C(F)(F)F)CC2)c1,10.5 µM (active),–
Cc1ccc(N2CCN(C(=S)Nc3cc(C)ccn3)CC2)cc1,33.2 µM (active),–
Cc1cc(C)nc(NC(=S)N2CCN(c3ccc4nonc4c3)CC2)c1,–,47.3
COc1cccc(NC(=S)N2CCN(c3ccc(Cl)cc3Cl)CC2)n1,–,-5.93
COc1ccnc(NC(=S)N2CCN(c3ncc(C(F)(F)F)cc3Cl)CC2)c1,11.8 µM (active),–
COc1cccc(NC(=S)N2CCN(c3ccccc3C(F)(F)F)CC2)n1,23.5 µM (active),–
Cc1cc(C)nc(NC(=S)N2CCN(c3ccc(Cl)cc3F)CC2)c1,23.5 µM (active),–
